An excerpt weighted towards active compounds, which were near 2.7% of everything screened.
ATXN2 expr inh – Primary qHTS for Inhibitors of ATXN expression. HEK-293 ATXN2-luciferase reporter, luminescence, 24 h. Potency, µM (top dose mostly 57 µM), inactives show at the top dose activity change, negative = inhibition, hits mostly inhibitors. actives 0.72% (n = 360,000). AID 1745845, 2022; also: % is scaled to controls: 0 for no effect and ±100 for the full control effect; nearly all actives have a fitted effect of over 55% in size
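qHTS (up to 57 uM final) was run with 24 h compound exposure of reporter cells at 37 °C. Each well was multiplexed: SteadyGlo luminescence measured ATXN2-luciferase expression after a fluorogenic Gly-Phe-AFC viability readout (25 uM final).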
HepG2 viability – qHTS for Inhibitors of TGF-b: Cytotox Counterscreen; HepG2 CAGA-GFP viability, ATP luminescence, 18 h; Potency, µM (titrated, usually from 46.1 µM), for inactives: at the top dose activity change, negative = cytotoxicity, hits mostly cytotoxic; actives 0.76% (n = 410,000); AID 588856, 2011
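CellTiter-Glo luminescence gave cytotoxicity after 18 hours at 37 degrees C. The cells were HepG2 CAGA-GFP in 1% FBS DMEM, stimulated with 500 pg/mL TGF-beta after compound addition. %Activity was normalised to no-cell wells (complete cell-killing) and DMSO (no toxicity), and curves were fitted and classified.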
12-LOX inh – Primary qHTS assay for inhibitors of human arachidonate 12S-lipoxygenase (ALOX12): Round 2. Potency, µM (doses to about 108 µM), without a hit: at the top dose activity change, negative = inhibition, hits mostly inhibitors. actives 1.1% (n = 580,000). purified 12hLO, xylenol orange hydroperoxide absorbance. Polyunsaturated fatty acid lipoxygenase ALOX12 (Homo sapiens), P18054; also: % is scaled to controls: 0 for no effect and ±100 for the full control effect
Target sequence (P18054 whole entry, looked up): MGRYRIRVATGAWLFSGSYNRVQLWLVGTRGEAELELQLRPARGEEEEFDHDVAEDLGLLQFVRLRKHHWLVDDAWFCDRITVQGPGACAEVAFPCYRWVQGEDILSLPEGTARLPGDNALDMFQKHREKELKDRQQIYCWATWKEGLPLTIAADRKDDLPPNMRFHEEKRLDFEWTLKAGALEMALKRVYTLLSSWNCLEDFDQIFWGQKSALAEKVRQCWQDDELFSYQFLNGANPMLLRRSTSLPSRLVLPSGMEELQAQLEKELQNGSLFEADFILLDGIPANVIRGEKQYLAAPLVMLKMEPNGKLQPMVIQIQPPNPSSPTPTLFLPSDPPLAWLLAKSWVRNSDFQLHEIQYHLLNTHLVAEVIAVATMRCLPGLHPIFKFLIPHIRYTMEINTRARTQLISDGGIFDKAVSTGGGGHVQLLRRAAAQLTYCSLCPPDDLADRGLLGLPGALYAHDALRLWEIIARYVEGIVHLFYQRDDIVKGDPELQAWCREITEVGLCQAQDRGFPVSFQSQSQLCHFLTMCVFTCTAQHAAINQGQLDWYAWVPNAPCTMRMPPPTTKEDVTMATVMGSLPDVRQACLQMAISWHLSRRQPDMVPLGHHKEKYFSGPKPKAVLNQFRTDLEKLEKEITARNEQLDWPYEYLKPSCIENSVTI
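Purified human 12hLO (150 nM final) in 25 mM Hepes, 0.01% Triton X-100, pH 7.0 was preincubated 15 min at room temperature with compound. Then 40 uM arachidonic acid was added, 30 min. Hydroperoxide was read by Fe-XO absorbance ratio 573/405 nm.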
S2 tox – Viability Counterscreen for Primary qHTS for Inhibitors of ATXN expression | S2 cells (HEK-293 line with an ATXN2-luciferase reporter) viability, CellTiter-Fluor protease fluorescence, 24 h | Potency, µM (top dose mostly 56.7 µM), hits mostly cytotoxic | actives 0.49% (n = 400,000); also: nearly all actives have a fitted effect of over 40% in size
TGFb inhibitor – qHTS for Inhibitors of TGF-b; HepG2 CAGA-GFP TGF-b/SMAD3 reporter, GFP fluorescence, 18 h; TGF-beta stimulated, 500 pg/mL final; Potency, µM (doses to about 46.1 µM), for the others: at the highest dose activity, negative = inhibition, actives largely listed as inhibitors; actives 1.2% (n = 410,000); also: % is scaled to controls: 0 for no effect and ±100 for the full control effect; nearly all actives have a fitted effect of over 65% in size
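Inhibition was scored as loss of TGF-beta-induced (500 pg/mL final, 18 hours, 37 degrees C) GFP in HEPG2 cells carrying a CAGA-GFP reporter, in DMEM with 1% FBS. Well GFP was summed per cell; Activity was normalised to unstimulated and stimulated DMSO wells, then concentration-response fitting.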
* marks the source's active call; other numbers are inactive results; i = inactive; u = inconclusive; x = not tested or not shown; ! = repeats disagree; [ ] = another dose, or the depositor's remark. Calls follow the shape of the dose curve; as a rule, active = well fitted curve in the direction sought with a large enough effect; inconclusive = small, poorly fitted or top-dose-only effect, or another doubt; inactive = no such curve, though single readings can be large; an effect the other way counts as inactive or inconclusive. Potency is read from the fitted curve at half-maximal effect.

SMILES	ATXN2 expr inh	HepG2 viability	12-LOX inh	S2 tox	TGFb inhibitor
Cc1cc(C(=O)COC(=O)c2ccccc2O)c(C)n1Cc1cccs1	0.71µM*	-3%	0%	i	-37%
O=C(Nc1nc2ccccc2[nH]1)c1ccccc1F	2%	2.2µM*	7%	i	1%
O=c1[nH]c2ccc(Br)cc2c(-c2ccccc2)c1CN1CCCCC1	x	x	22µM*	x	x
CC(C)COCCCNC(=O)c1cc(-c2ccncc2)nc2ccccc12	x	x	41%	x	x
CC1CCc2sc(C(=O)OCC(=O)N3CCC(c4ccccc4)=N3)cc2C1 (centres undefined)	x	x	21%	x	x
COc1ccc(C)cc1NC(=O)CSc1nc(=O)n(Cc2ccccn2)c2c1CCC2	-16%	-32%	-10%	i	8.9µM*
O=C(Nc1cccc(C(F)(F)F)c1)Nc1nnc([C@H]2C[C@H](O)[C@@H](CO)O2)s1	0%	-13%	1%	i	1%
CC(C)/C=N/NC(=O)COc1ccc(C#N)cc1	x	x	2%	x	x
CS(=O)(=O)c1ccc(OCCCN2CCC(C(O)(c3ccccc3)c3ccccc3)CC2)cc1	x	x	1%	x	x
O=C(OCC(=O)N1CCOCC1)c1ccccc1-c1nc2ccccc2s1	x	x	-13%	x	x
CC(C)OCCCNC(=S)NC1CCCC1	x	x	35µM*	x	x
Cc1occc1C(=O)N/N=C/c1ccc(-c2ccccc2)cc1	1%	11µM*	3%	i	-15%
CCc1ccc2c(c1)C1(C(=O)N2)N2CCCC2C(C(=O)c2ccc3ccccc3c2)C12C(=O)Nc1ccccc12 (centres undefined)	u	10µM*	-27%	u	16µM*
O=C(Nc1ccc2oc(-c3ccc(F)cc3)cc(=O)c2c1)c1ccco1	x	x	-21%	x	x
S=C(NCCSCc1ccccc1Cl)Nc1ccccc1	1%	-16%	35µM*	i	u
Fc1ccc(-c2cnc3n2C[C@H](CNCc2ccc4c(c2)OCO4)OC3)cc1	x	x	22µM*	x	x
CCc1ccc(NC(=S)N(Cc2ccc(Cl)cc2)Cc2ccc(C(=O)O)cc2)cc1	-22%	3%	40µM*	i	0%
N#Cc1ccc(-c2nc3ccc(Br)cc3c(=O)n2O)cc1	-7%	-34%	3%	i	-12%
O=S(=O)(NC[C@H]1O[C@@H](CO)[C@@H](O)[C@H]1N1CCN(c2ccccc2)CC1)c1ccc(F)cc1	x	x	22µM*	x	x
CC(O)/C=C/c1cccc[n+]1C (centres undefined)	0%	-23%	18µM*	i	3%
CCCCCCCc1ccc(-c2nnc(-c3ccc(Br)cc3)o2)cc1	x	x	11%	x	x
CC(Oc1ccc(F)cc1)C(=O)Nc1nc(-c2ccccn2)cs1 (centres undefined)	7.9µM*	10%	9%	u	u
O=C1N(c2ccccc2)C[C@@H]2C[C@@H](c3cccs3)N3CCC[C@@]123	x	-26%	u	u	u
CC(=O)Oc1ccc2c(=O)c(-c3ccc4c(c3)OCCCO4)c(C)oc2c1	x	x	-8%	x	x
OC(c1cc(-c2cccc(Cl)c2)nc2ccccc12)C1CCCCN1 (centres undefined)	u	-100%	35µM*	u	u
SMILES	ATXN2 expr inh	HepG2 viability	12-LOX inh	S2 tox	TGFb inhibitor
CCOC(=O)c1c(C)n(-c2ccccc2)c2ccc(OC(=O)c3ccccc3NC(=O)C(C)(C)C)cc12	u	22µM*	u	25µM*	u
O=S(=O)(NCCc1cn2ccccc2n1)c1cccc(Cl)c1	x	x	3%	x	x
CCOc1cccc2cc(-c3cc(=O)oc4cc(O)ccc34)c(=O)oc12	x	x	17%	x	x
CCN(CC)CCCNC(=O)c1ccc2c(Cl)c3c(nc2c1)CCCC3	28µM*	1.6µM*!	-18%	20µM*!	13µM*
CN(C)c1ccc(-c2c3ccccc3nc3ccccc23)cc1	x	1%	x	x	3%
Cc1ccc(NC(=O)CN(C)C(=O)c2cc(-c3ccco3)nc3ccccc23)cc1	-17%	-7%	7.1µM*	i	12%
COc1ccc(C(=O)/C=C/C(=O)N(CC(=O)NC2CCCCC2)CC2CCCO2)c(O)c1 (centres undefined)	3.8µM*	13µM*	-11%	4µM*	u
CC(=O)Nc1ccc(NC(=O)c2ccc(S(=O)(=O)N(C)c3ccccc3)cc2)cc1	x	-29%	27%	u	-14%
COc1ccccc1NC(=O)c1c(Nc2ccccc2F)sc(C(=O)Nc2cccc(Cl)c2)c1N	u	-36%	0%	u	16µM*
Cc1ccc(-c2nc3cccnc3o2)cc1NC(=O)COc1ccc(Cl)cc1C	32µM*	17%	0%	28µM*	4%
O=C(O)c1cccc(NS(=O)(=O)c2ccc3c(c2)C(=O)c2ccccc2C3=O)c1	x	11%	-22%	i	1%
COc1ccc(-c2nn(-c3ccccc3)cc2/C=N/n2cnnc2)cc1OC	2%	-21%	-14%	u	10%
O=C(O)CN(Cc1ccc(Br)cc1)S(=O)(=O)c1ccc(Cl)cc1	x	x	-17%	x	x
Cc1ccc(O)c(NC(=O)CSc2n[nH]c(-c3ccccc3)n2)c1	-22%	-46%	-10%	i	u
CCOC(=O)c1[nH]c2ccc(OC)cc2c1NC(=S)N1CCN(c2ccc(F)cc2)CC1	-21%	-5%	16%	i	-22%
Cn1c(SCC(=O)Nc2cc(Cl)cc(Cl)c2)nnc1-c1ccc2nonc2c1	32µM*	-59%	u	u	u
Nc1cc2nsnc2cc1Br	-18%	-78%	u	i	11µM*
c1ccc(-c2csc(NC3CCCCC3)n2)cc1	135%	-15%	u	i	u
Cc1ccc(/C=C(\NC(=O)c2ccc(C)cc2)c2nc(=S)[nH][nH]2)cc1	u	-67%	20µM*	x	u
O=C(Cn1c(SCC(=O)Nc2ccc(F)cc2)nc2ccccc21)NCc1ccc(F)cc1	-17%	-58%	u	u	-25%
NC(=O)c1ccsc1NC(=O)COC(=O)c1cc(Cl)ccc1Cl	x	x	11%	x	x
CCOC(=O)c1ccc(NC(=O)Cn2nc(SC)c(S(=O)(=O)c3ccc(Cl)cc3)c2N)cc1	u	-34%	u	u	5µM*
CCCCN(C)c1ccc(-c2n[nH]c(=O)c3ccccc23)cc1[N+](=O)[O-]	x	x	-1%	x	x
COc1ccc(CC(=O)Nc2sc3c(c2C(=O)Nc2cccc(Cl)c2)CCCCC3)cc1	u	18µM*	-6%	x	u
CCOC(=O)c1ccc(-c2ccc(/C=C(\C#N)c3nc4ccc(C)cc4[nH]3)o2)cc1	x	3.2µM*	u	x	x
O=S(=O)(Nc1cccc2cccnc12)c1ccc(F)cc1	x	x	19%	x	x
S=C(NCCSCc1ccc(Cl)cc1)Nc1ccccc1	-7%	-12%	45µM*	i	u
CC(=O)NC(c1cc(Cl)c2cccnc2c1O)C1CC1 (centres undefined)	8.9µM*	-60%	u	3.2µM*	1.6µM*

From PubChem BioAssay
